Here are results for 40 molecules from PubChem BioAssay (NCI).

The structures appear in SMILES notation. About 83,000 compounds went through this panel and 20% of them were active in at least one assay; those are over-represented in the sample as a whole.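 Plates (96-well) were seeded with cells, treated with compound at one concentration, and incubated for 48 hours before percent growth was determined.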 Values without a mark were called inactive. Active and inactive are the calls of the source.

In this assay the test system is MDA-MB-435 melanoma. The assay is described as follows: NCI-60 one-dose screen, 48 h (100 = growth as untreated, 0 = no growth, -100 = all killed). To be noted: 10 µM unless noted. On the procedure:
Growth inhibition of the MDA-MB-435 human Melanoma tumor cell line is measured as a screen for anti-cancer activity. Cells are grown in 96 well plates and exposed to the test compound for 48 hours. Compounds are tested at a single concentration, which is 10^-5 M for most compounds. The reported endpoint is percent growth (GI% or GIPRCNT), where numbers from 0 - 100% represent growth inhibition, and numbers from -100% - 0 represent cell death. For example, a value of 40 represents 60% growth inhibition. A value of 0 means no net growth occurred over the course of the experiment. A value of -40 indicates 40% of cells at the beginning of the experiment died by the end of the experiment. A value of -100 means all cells are dead at the end of the experiment.
NCI-60 Human Tumor Cell Lines Screen was performed using the standard one-dose NCI protocol, which is described in more detail at https://dtp.cancer.gov/discovery_development/nci-60/default.htm.
Compounds with GIPRCNT values below 10 were considered active. Activity score was based on GIPRCNT using the following formula: […]
Score is 0 for GIPRCNT values of 100 or above, 50 for GIPRCNT values of 0, and 100 for GIPRCNT values of -100.
As for `O=C(NNc1nc2cc(C(F)(F)F)ccc2n2cccc12)c1cnccn1`, the growth was -56.1% (active).

As to `O=c1oc2ccccc2cc1-c1csc(N=Nc2c(O)[nH]c3ccc(Cl)cc23)n1`, the growth was 106%. Regarding `O=C1Nc2cc(Cl)ccc2/C1=C/c1cccc(OCc2ccccn2)c1`, the growth was -39.9% (active).

Take `O=C(C1=CNC(=S)NC1c1ccc(O)cc1)c1cc2ccccc2oc1=O` (stereo not given): the growth is 105%. As for `COc1ccc2oc3c4[nH]c5ccccc5c4c4c(c3c2c1)C(=O)N(C(=O)OC(C)(C)C)C4=O`, the figure is -26.4% (active); as for `O=C1c2c(c3c4cc(F)ccc4oc3c3[nH]c4ccc(Br)cc4c23)C(=O)N1O`, 37.1%.

For the molecule `CNC(=O)c1cccc(NC(=O)c2ccc3c(c2)nnn3/C(C#N)=C/c2ccccn2)c1`, the growth is 11.5%.

As for `C=C1CCC2C3(C)COC(c4ccccc4)OC3CCC2(C)C1CC(Sc1ccccc1)C1=CCOC1=O` (stereo not given), the growth was 45.8%. Take `Cc1ccc([C@H]2C(C(=O)c3ccc(Cl)cc3)C3(N[C@@H]2c2ccccc2)C(=O)Nc2ccc(Br)cc23)cc1` (stereo not given in full): the growth was 67.6%. As for `C(=C\c1cc(/C=C/c2ccccc2)c2ccccc2n1)/c1ccccc1`, the figure is 84.8%; as for `Cn1cc(-c2cc(N)n3nc(-c4c[nH]c5ccccc45)cc3n2)c2cc(Br)cnc21`, -79.3% (active); as for `CC1(C)CC[C@]2(C(=O)O)CC[C@]3(C)C(=CCC4[C@@]5(C)C[C@@H](O)[C@@H]6OC(c7ccccc7F)OC[C@@]6(C)C5CC[C@]43C)C2C1` (stereo not given in full), 17.4%. The figure for `C=C1CCC2C3(C)COC(c4cccc(F)c4)OC3CCC2(C)C1C/C=C1/C(=O)OCC1O` (stereo not given) is -10.3% (active); for `O=C(c1ccc(OCCN2CCOCC2)cc1)C1[C@H](c2ccc(Cl)cc2)[C@@H](c2ccccc2)NC12C(=O)Nc1ccc(Br)cc12` (stereo not given in full) it is 39.1%; for `N#Cc1ccc(/C=N/NC(=O)c2[nH]c3ccc(Br)cc3c2-c2ccccc2)o1` it is -3.87% (active).

In the case of `COc1ccc2[nH]cc(-c3nnc(N)nc3-c3c[nH]c4ncc(Br)cc34)c2c1`, the growth was 102%. The figure for `COc1cccc(/C=C/C(=O)c2ccc(OC)c(S(N)(=O)=O)c2)c1` is 34.1%. For the molecule `COc1ccc(/C=C/c2nc3ccccc3nc2Nc2cccc(C)c2)cc1`, the growth was 98.3%. Regarding `COc1ccc([C@H](C)Nc2nc(Cl)nc3ccccc23)cc1`, the growth was 45.8%. For the molecule `O=C(c1ccc(OCCN2CCOCC2)cc1)C1[C@H](c2ccc(Cl)cc2)[C@@H](c2ccccc2)NC12C(=O)Nc1ccc(Cl)cc12` (stereo not given in full), the growth was 42%. On to `COc1c(F)ccc(C(=O)Nc2ccc3nc(NC(=O)C4CCCN(S(=O)(=O)c5cccc(Cl)c5)C4)sc3c2)c1F` (stereo not given), for which the growth is 90.9%. Turning to `O=c1[nH]c(=O)c2c(-c3cc4ccccc4oc3=O)ccnc2[nH]1`, the growth was 101%. For `Cc1cccc(-c2nc(Nc3cccc(S(N)(=O)=O)c3)c3ccccc3n2)c1`, the growth is 46.4%. As to `CC(=O)Nc1ccc(-n2cnc3cc(-c4ccc(O)cc4)ccc32)cc1C(F)(F)F`, the growth was 3.5% (active).

For the molecule `Cc1ccc(NC(=O)[C@]23CCC(C)(C)CC2C2=CCC4[C@@]5(C)C[C@@H](O)[C@H](O)[C@@](C)(CO)C5CC[C@@]4(C)[C@]2(C)CC3)cc1` (stereo not given in full), the growth is 26.2%. Take `Cc1ccc(/C=C/c2n(Cc3ccc4ccccc4c3)c3ccccc3[n+]2Cc2ccc3ccccc3c2)cc1`: the growth is -78.2% (active). The figure for `CCCCOc1ccc(NC(=O)c2sc3nc(C)ccc3c2N)cc1` is 39.7%. Consider `COc1cc2oc(-c3cccc(NC(=O)[C@H](Cc4ccccc4)NC(=O)OC(C)(C)C)c3)cc(=O)c2c(OC)c1OC`, for which the growth was 61.9%. Consider `CCCCCCCCOc1cccc(S(=O)(=O)Nc2ccc(C)cc2C(=O)O)c1`, for which the growth was 98.5%.

On to `O=c1[nH]c2ccc(Cl)cc2cc1CSc1nccc(-c2ccc(Cl)cc2)n1`, for which the growth is 76.5%.

Turning to `O=C(COc1ccc2c(c1)CCCC(=O)N2)NCc1ccccc1`, the growth was 3.41% (active). As for `N#Cc1c(-c2cccc(Cl)c2Cl)cc(-c2ccc3ccccc3c2)[nH]c1=O`, the growth is 94.9%.

Consider `COc1ccc(/C=C/c2n(Cc3ccc4ccccc4c3)c3ccccc3[n+]2Cc2ccc3ccccc3c2)cc1`, for which the growth was -91.1% (active). For the molecule `C=Cn1cc(C(=O)O)c(=O)c2cc(F)c(N3CCN(c4nccc(-c5nccs5)n4)CC3)cc21`, the growth is -38% (active).

With `CC(C)CSc1nc(NCCc2c[nH]c3ccccc23)c(C#N)c(-c2ccccc2)n1`, the growth was 71.7%. For the molecule `O=c1[nH]c2ccccc2cc1CSc1nccc(-c2ccc3ccccc3c2)n1`, the growth is 17.3%. Turning to `Cc1cnc(C(=O)NNc2nc3cc(F)ccc3n3c(C(=O)N4CC5CC(C4)N5)ccc23)cn1`, the growth is 45.4%. On to `O=C(COc1ccc(NC(=O)Nc2ccc(Cl)c(Cl)c2)cc1)N=Nc1c(O)[nH]c2ccccc12`, for which the growth was -63.8% (active).

Take `COc1ccc2c(c1)C(=N/N=C(\C)c1ccc(OC)c(S(N)(=O)=O)c1)C(=O)N2`: the growth was 96.1%. The figure for `C[C@H]1CN(C(=O)c2ccc3c(NNC(=O)c4ccncn4)nc4cc(F)c(F)cc4n23)CCN1` is 37.4%.
